Source: PubChem
A selection: hits, their analogues and other compounds. The true share with any hit is near 0.82%.
TcdB GH inh: blocks C. difficile toxin B glycohydrolase activity; actives 0.24% (n = 350,000); inhibition, % at 9.99 µM; TcdB glycohydrolase enzymatic assay, plate reader; P18177; AID 652162; in the data active = inhibition above about 10%
PrPC TRFRET: cell surface PrPC inhibition, primary TR-FRET screen; inhibition, % at 13.8 µM; TR-FRET read-out; actives 0.43% (n = 370,000); AID 720596; in the data active = inhibition above about 24%; note: 0% = median of the test wells and 100% = reference compound wells
DUSP3 inh: blocks human VHR1 dual specificity phosphatase | recombinant VHR phosphatase, pNPP absorbance | P51452 | inhibition, % at 13.3 µM | actives 0.52% (n = 290,000) | AID 1654; in the data active = inhibition above about 50%
PrPC TRFRET cf: confirmation of inhibitors of cell surface human prion protein; shares compounds with PrPC TRFRET; cell surface PrPC level, TR-FRET; inhibition, % at 13.8 µM; actives 65% (n = 1,500); AID 743200; in the data active = inhibition above about 25%
LD9 cytotox: kills or reduces viability of LD9 cells in PrPc counter-screen; shares compounds with PrPC TRFRET; LD9 cells cytotoxicity, luminescence viability; inhibition, % at 13.8 µM; actives 29% (n = 1,500); AID 743201; in the data active = inhibition above about 9.5%
The depositor's hits bear a star; . = not tested or not shown.

SMILES	TcdB GH inh	PrPC TRFRET	DUSP3 inh	PrPC TRFRET cf	LD9 cytotox
CC(C)C(C(=O)NCc1ccco1)N(Cc1ccco1)C(=O)CNS(=O)(=O)c1ccccc1 (configuration not stated)	1	-1	7	.	.
Nc1ccc2nc(-c3ccc(-c4nc5ccc(N)cc5[nH]4)cc3)[nH]c2c1	3	26*	-41	25*	1
Cc1ccc(NS(=O)(=O)c2ccc3c(c2)NC(=O)CCS3)cc1C	-1	25*	-1	18	27*
CC(C)c1nc(SCC(=O)Nc2nc3c(s2)CCCC3)c2ccccc2n1	.	60*	-13	75*	-1
CN(C)CC(=O)Nc1ccc2c(c1)[C@@H]1C[C@@H](CC(=O)NCc3ccc4c(c3)OCO4)O[C@@H](CO)[C@@H]1O2	-1	.	.	.	.
COc1ccc(Oc2cnn(-c3ccccc3)c(=O)c2Br)cc1	1	27*	1	36*	-5
Cc1cc(C(=O)NN=Cc2ccccc2C(=O)O)n[nH]1	.	-4	.	.	.
Nc1nc(F)nc2c1ncn2[C@@H]1O[C@H](CO)[C@@H](O)[C@H]1O	1	45*	.	44*	54*
CN(C)c1ccc(Sc2ccc3nc(N)nc(N)c3c2)cc1	4	33*	.	35*	15*
CO[C@H]1CN(C)C(=O)c2cc(NC(=O)NC3CCCC3)ccc2OC[C@@H](C)N(CC2CC2)C[C@H]1C	0	.	.	.	.
COc1ccc(NC(=O)N(C)C[C@@H]2OCc3ccccc3-c3ccccc3C(=O)N([C@H](C)CO)C[C@H]2C)cc1	0	.	.	.	.
O=C(NNC(=O)C(c1ccccc1)c1ccccc1)c1ccccn1	1	34*	14	23	43*
Cc1nn(C)cc1NC(=O)C[C@H]1CC[C@@H]2[C@H](COc3ccc(NC(=O)Nc4cccc(Cl)c4)cc3C(=O)N2C)O1	2	.	.	.	.
CCOC(=O)CSc1nc(CC)nc2ccccc12	0	106*	17	121*	-8
CCOC(=O)[C@]12Cc3cc(OC)ccc3[C@H]1N(C)C(=O)c1ccccc12	1	2	.	.	.
CCOc1ccc(-n2nc3c(=O)[nH]nc(C)c3c2C)cc1	.	2	-7	.	.
CC(C)(C)c1ccc(CNc2nc(-c3ccccn3)nnc2-c2ccccc2)cc1	.	24*	.	38*	33*
O=C(CSc1ncnc2ccccc12)NCCCO	.	36*	21	32*	-7
CS(=O)(=O)N1CC(=O)N2[C@H](CO)[C@H](c3ccc(C#Cc4ccc(F)cc4)cc3)[C@@H]2C1	-10	.	.	.	.
COc1ccc(CC2C(=O)NC(C)C(=O)N(C)C3Cc4ccc(cc4)Oc4cc(ccc4O)CC(C(=O)NC(C)C(=O)NC(C)C(=O)N2C)N(C)C3=O)cc1 (configuration not stated)	1	83*	.	90*	34*
CC(C)(C)OC(=O)NCCCCCc1cn([C@@H](CO)C(=O)NCCCCCCCCCCC(=O)N2CCN(C(=O)OC(C)(C)C)CC2)nn1	0	53*	.	34*	36*
O=C(C[C@H]1C[C@H]2c3cc(NC(=O)NC4CCCC4)ccc3O[C@H]2[C@@H](CO)O1)NCC1CC1	0	.	.	.	.
Cc1ccc(S(=O)(=O)NCCN=C(CN2CCCC2)NS(=O)(=O)c2ccc(C)cc2)cc1	.	1	22	.	.
Cc1ccccc1S(=O)(=O)N1C[C@@H](O)COC[C@@H]2O[C@@H](CC(=O)N3CCN(C)CC3)CC[C@H]21	0	.	.	.	.
Clc1ccc(Nc2ncnc3ccc(Br)cc23)cc1	.	30*	8	44*	4
SMILES	TcdB GH inh	PrPC TRFRET	DUSP3 inh	PrPC TRFRET cf	LD9 cytotox
CN1C(=O)c2cc(NC(=O)C3CC3)ccc2OC[C@H]2O[C@@H](CC(=O)O)CC[C@H]21	1	.	.	.	.
COCC#Cc1cnc2c(c1)C(=O)N([C@@H](C)CO)C[C@H](C)[C@H](CN(C)Cc1ccc3c(c1)OCO3)O2	0	.	.	.	.
C[C@H](CO)N1C[C@H](C)[C@H](CN(C)C(=O)Nc2ccccc2)Oc2ccc(NC(=O)Nc3cccc4ccccc34)cc2CC1=O	0	.	.	.	.
C[C@@H]1CCCCO[C@H](CN(C)S(C)(=O)=O)[C@H](C)CN([C@H](C)CO)C(=O)c2cc(N(C)C)ccc2O1	-14	.	.	.	.
Cc1ccc(C)c(N2CCN(S(=O)(=O)c3ccc4c(c3)CC(=O)N4C)CC2)c1	0	6	13	.	.
COc1cc(NC2c3ccccc3C(=O)N2Cc2ccccc2Cl)cc(OC)c1 (configuration not stated)	0	10	-13	.	.
CN1c2ccc(Br)cc2[C@H]2[C@H](CCN2C(=O)C2CCOCC2)[C@@H]1CO	-2	.	.	.	.
NC(=O)c1ccsc1NC(=O)CCS(=O)(=O)c1ccc(Cl)cc1	2	-4	.	.	.
Cc1cccc(/C=C(\c2nc3ccccc3[nH]2)S(=O)(=O)c2ccccc2)c1	-1	25*	13	17	22*
C=CCNc1nc(Cl)ncc1F	.	-6	17	.	.
Cc1ccc(-n2nc3c(SCCN4CCOCC4)nnc(C)c3c2C)cc1	.	33*	14	56*	-4
COc1c(Br)cc2c(C)c(C(=O)O)oc2c1Br	.	-1	-11	.	.
Cc1ccc(S(=O)(=O)N2C[C@@H]3O[C@@H](CNS(=O)(=O)c4ccccc4C)CC[C@@H]32)cc1	0	.	.	.	.
COc1ccc(CN(C)C[C@@H]2Oc3ccc(NC(=O)CCC(F)(F)F)cc3CC(=O)N([C@H](C)CO)C[C@@H]2C)cc1	0	.	.	.	.
Cc1[nH]c2ccccc2c1/C=N/Nc1nc2ccccc2[nH]1	3	30*	-12	6	12*
Cc1noc(C)c1NC(=O)Nc1ccc2c(c1)C(=O)N([C@H](C)CO)C[C@H](C)[C@H](CN(C)C(=O)Nc1ccc(F)cc1)OCCCC[C@@H](C)O2	2	.	.	.	.
CCn1c(=O)n(CC)c2cc(N3CCCC3)c(NC(=O)c3ccccc3)cc21	1	7	32	.	.
Cc1ccccc1NC(=O)CSc1nc(COc2ccccc2)nc2ccccc12	.	3	37	.	.
CCN(CC)CCNc1ccc(CO)c2oc3cc(Cl)ccc3c(=O)c12	0	-6	.	.	.
CNNC(=S)Nc1cccc(C(F)(F)F)c1	-3	62*	27	-1	-6
O=C(NCc1cccc(Cl)c1)c1cc(COc2ccc3ncccc3c2)on1	.	25*	13	26*	15*
CN1c2ccc(-c3cccc(C#N)c3)cc2[C@@H]2[C@@H](CCN2C(=O)C2CC2)[C@@H]1CO	1	.	.	.	.
CC(C)CC#Cc1cnc2c(c1)C(=O)N([C@H](C)CO)C[C@H](C)[C@@H](CN(C)Cc1ccccc1F)O2	1	.	.	.	.
CCn1c(=N)c(S(=O)(=O)c2ccccc2)cc2c(=O)n3ccccc3nc21	0	-9	14	.	.
COc1ccc(NC(=O)N(C)C[C@H]2Oc3ccc(NC(=O)Nc4ccccc4)cc3C(=O)N([C@@H](C)CO)C[C@@H]2C)cc1	0	.	.	.	.
CC(C)(C)c1ccc(SC2=C[C@@]3(O)CC[C@@H](O)[C@@](Sc4ccc(C(C)(C)C)cc4)(C2=O)[C@H]3O)cc1	0	9	.	.	.
